Screens: PubChem BioAssay, Broad Institute
This excerpt belongs to a sample that is enriched for hits.
U2OS ROS induce: raises reactive oxygen species in U2OS cancer cells. U2OS ROS induction, H2DCF-DA fluorescence. actives 2% (n = 46,000). ROS induction (% of piperlongumine), % at 10 µM; in the data active = ROS induction above about 79%, passing the limit was not always enough
PD-1 reverse act: reversal of PD-1 mediated T-cell inhibition | primary human CD4 T cells, PD-L1 beads, CellTiter-Glo 96 h | activation, % (test concentration not listed) | 29,000 tested, under 10 active; call rule not given here
Hits are given with their value; - = inactive; . = no result shown.

SMILES | U2OS ROS induce | PD-1 reverse act
C=CCN1Cc2ccccc2[C@H]2OC(c3ccc(OCCCO)cc3)=N[C@@]2(CCS(=O)(=O)c2ccccc2)C1=O | 113 | .
Cc1cc(I)ccc1NC(=O)CN(c1cccc(F)c1)S(C)(=O)=O | - | -
CCCc1nc2c(o1)N(C(=O)OCC)C(N)=C(C#N)C21CCNCC1 | - | -
COc1ccc(C#Cc2cnc3c(c2)C(=O)N([C@H](C)CO)C[C@H](C)[C@H](CN(C)C(=O)NC(C)C)O3)cc1OC | - | .
CCOC(=O)c1ccc(N2CCN(c3ccccc3F)CC2)c(NC(=O)Nc2ccc(CC)cc2)c1 | - | .
COc1cc(CO)ccc1OCC(=O)Nc1ccccc1F | - | -
COc1ccc(S(=O)(=O)N(C)C[C@@H]2OCCCC[C@@H](C)Oc3ccc(NC(=O)Nc4ccc(C(F)(F)F)cc4)cc3C(=O)N([C@H](C)CO)C[C@@H]2C)cc1 | - | -
C[C@@H]1CCCCO[C@H](CN(C)S(=O)(=O)c2ccccc2)[C@@H](C)CN([C@H](C)CO)C(=O)c2cc(NC(=O)Nc3ccc(C(F)(F)F)cc3)ccc2O1 | 80 | .
Cc1ccc(S(=O)(=O)N(C)C[C@@H]2Oc3ccc(NS(=O)(=O)c4ccc(Cl)cc4)cc3CC(=O)N([C@@H](C)CO)C[C@@H]2C)cc1 | - | -
Cn1c(=O)c2c(nc(NCc3cccnc3)n2Cc2ccc(Cl)cc2Cl)n(C)c1=O | - | -
CCN(CC(=O)Nc1cccc(C)c1)S(=O)(=O)c1ccc(Br)cc1 | 130.5 | -
N#Cc1cc2c(nc1SCCS(=O)(=O)c1nc3ccccc3s1)CCCC2 | - | -
CN(Cc1ccccc1)C(=O)CSc1nc2ccc(Br)cc2c2nc3ccccc3n12 | - | .
C[C@H]1CN([C@@H](C)CO)C(=O)Cc2cc(NS(C)(=O)=O)ccc2O[C@@H]1CN(C)Cc1ccccc1 | 131.1 | -
COc1ccc(/C=N/NC(=O)c2cccc(C(=O)NO)c2)cc1Br | - | .
Cc1ccc(S(=O)(=O)N(C)C[C@H]2OCCCC[C@@H](C)Oc3ccc(NC(=O)Nc4ccc(C(F)(F)F)cc4)cc3C(=O)N([C@H](C)CO)C[C@@H]2C)cc1 | - | .
O=c1c2ccccc2c(C=Nc2cccc(C(F)(F)F)c2)c(O)n1-c1ccccc1 | - | -
O=CNCCc1c[nH]c2ccccc12 | - | -
C[C@H]1CN([C@@H](C)CO)C(=O)Cc2cc(NS(=O)(=O)c3cccs3)ccc2O[C@H]1CN(C)Cc1ccc(-c2ccccc2)cc1 | - | -
Cc1csc2nc(CNS(=O)(=O)c3ccccc3)cn12 | - | .
COc1ccc2c(Sc3ccc(Cl)cc3)c(C(=O)N(C)Cc3ccccc3)[nH]c2c1 | - | .
Cc1cc(C)c(C#N)c(SCCS(=O)(=O)c2nc3ccccc3s2)n1 | 140.9 | -
O=C(c1cccs1)N1CCN(c2cc(C(F)(F)F)nc3ccccc23)CC1 | - | .
COc1cc(C2C(C#N)=C(C)Nc3oc(C)nc32)ccc1OCCN1CCOCC1 (centres undefined) | 115.7 | -
N#Cc1ccccc1Cn1cc(/C=C2\NC(=O)NC2=O)c2ccccc21 | - | .
SMILES | U2OS ROS induce | PD-1 reverse act
Cc1nc(NCCc2ccccc2)c2c3c(sc2n1)CCCC3 | 126.7 | .
Cc1cc(=O)[nH]c(SCCOc2cccc(Br)c2)n1 | - | -
COc1ccc(OC)c(N(CC(=O)Nc2cccc(Cl)c2Cl)S(C)(=O)=O)c1 | - | -
CO[C@H]1C[C@@H]2CC[C@@H](C)[C@@](O)(O2)C(=O)C(=O)N2CCCC[C@H]2C(=O)O[C@H]([C@H](C)C[C@@H]2CC[C@@H](O)[C@H](OC)C2)CC(=O)[C@H](C)/C=C(\C)[C@@H](O)[C@@H](OC)C(=O)[C@H](C)C[C@H](C)/C=C/C=C/C=C\1C | 98 | -
c1ccc(Oc2ncnc3sc4c(c23)CCCC4)cc1 | - | .
C[C@@H]1CN([C@H](C)CO)C(=O)Cc2cc(NC(=O)C3CCCCC3)ccc2O[C@H]1CN(C)CC1CC1 | 95.3 | -
FC(F)(F)c1cccc(Nc2ncnc3sc4c(c23)CCC4)c1 | 115.9 | .
Cc1ccc(S(=O)(=O)Nc2ccc3c(c2)C(=O)N([C@H](C)CO)C[C@H](C)[C@@H](CN(C)Cc2ccc4c(c2)OCO4)OCCCC[C@@H](C)O3)cc1 | 95.2 | .
N#Cc1c(NC(=O)CSc2nnc(N)s2)sc2c1CCCC2 | - | -
CN(C)C(=O)[C@]1(CCS(=O)(=O)c2ccccc2)N=C(c2ccc(OCCCO)cc2)O[C@@H]1c1ccccc1 | 95 | .
C[C@@H]1CCCCO[C@H](CN(C)S(=O)(=O)c2ccc(F)cc2)[C@@H](C)CN([C@H](C)CO)C(=O)c2cc(NC(=O)NC3CCCCC3)ccc2O1 | 165.9 | .
Cn1nnnc1SCC(=O)Nc1cccc(Cl)c1 | - | -
C[C@@H]1CCCCO[C@@H](CN(C)C(=O)Nc2ccccc2)[C@@H](C)CN([C@H](C)CO)C(=O)c2cc(NS(=O)(=O)c3ccccc3)ccc2O1 | - | -
CSC(=Nc1ccc(Cl)cc1)NC#N | - | .
Cc1cccc(N(CC(=O)Nc2ccc(I)cc2C)S(C)(=O)=O)c1 | 129 | -
C=C1C(=O)O[C@@H]2C[C@H](C)[C@@H]3CC(=O)C(C)=C3C[C@H]12 | 92.8 | -
C[C@@H]1CN([C@H](C)CO)C(=O)Cc2cc(NS(=O)(=O)c3ccccc3)ccc2O[C@@H]1CN(C)Cc1ccc(C(F)(F)F)cc1 | - | -
CCn1c2ccccc2c2cc(/C=N/NC(=O)c3ccccc3O)ccc21 | - | .
COc1ccc(C#Cc2cnc3c(c2)C(=O)N([C@H](C)CO)C[C@H](C)[C@H](CN(C)C(=O)Nc2ccccc2)O3)cc1OC | - | .
COC(=O)COc1ccc(NC(=O)c2ccc(OC)c([N+](=O)[O-])c2)cc1 | 118 | -
O=C(NCc1ccccc1)C1CCN(C(=O)c2ccccc2)CC1 | - | .
Cc1ccc(S(=O)(=O)Nc2ccc3c(c2)CC(=O)N([C@H](C)CO)C[C@@H](C)[C@@H](CN(C)S(=O)(=O)c2ccc(Cl)cc2)O3)cc1 | 94 | -
Cc1nn2c3c(cnc2c1-c1ccccc1)C(=O)CC(C)(C)C3 | - | .
COc1ccc(C#Cc2cnc3c(c2)C(=O)N([C@H](C)CO)C[C@H](C)[C@H](CN(C)C(=O)NC2CCCCC2)O3)cc1OC | 134.8 | .
O=S(=O)(/N=C(\Nc1ccccc1)c1ccccc1)c1ccc(Br)cc1 | - | .
SMILES | U2OS ROS induce | PD-1 reverse act
COc1ccc(C)cc1N(CC(=O)Nc1cccc(Cl)c1Cl)S(C)(=O)=O | 85 | -
CCN1C(=O)/C(=C/C=C2\Sc3ccc(Cl)cc3N2C)SC1=S | - | -
Cn1c(SCC(=O)Nc2cccc(Br)c2)nnc1-c1ccc(Cl)cc1 | - | -
COc1ccc(C(=O)COc2ccc(NC(=O)c3cccc([N+](=O)[O-])c3)cc2)cc1 | - | -
Cc1ccc(S(=O)(=O)N(CCC(=O)O)Cc2ccccc2)cc1 | - | .
CSc1sc(C(=O)Sc2ccccc2)c2c1S(=O)(=O)N(C)c1ccccc1-2 | - | -
COc1cc(CO)ccc1OCC(=O)Nc1ccc(C)cc1 | 122 | -
COc1ccc(-c2c(C)nn3c(N)c(-c4ccccc4)cnc23)cc1 | 120 | .
Cc1ccc(S(=O)(=O)Nc2cccc3c2O[C@@H](CN(C)C(=O)Nc2ccc(C(F)(F)F)cc2)[C@@H](C)CN([C@H](C)CO)C3=O)cc1 | - | .
CCOC(=O)Cn1nc(C(F)(F)F)c(Br)c1C1CC1 | - | .
CCCN(CCC)C(=O)c1ccc(CNS(=O)(=O)c2ccc(F)cc2)cc1 | - | .
C[C@@H]1CN([C@H](C)CO)C(=O)Cc2cc(NS(C)(=O)=O)ccc2O[C@@H]1CN(C)Cc1ccccc1 | - | -
